Biological target: T1, Protein kinase C zeta type (Homo sapiens) (UniProt Q05513)
T1 sequence (whole entry): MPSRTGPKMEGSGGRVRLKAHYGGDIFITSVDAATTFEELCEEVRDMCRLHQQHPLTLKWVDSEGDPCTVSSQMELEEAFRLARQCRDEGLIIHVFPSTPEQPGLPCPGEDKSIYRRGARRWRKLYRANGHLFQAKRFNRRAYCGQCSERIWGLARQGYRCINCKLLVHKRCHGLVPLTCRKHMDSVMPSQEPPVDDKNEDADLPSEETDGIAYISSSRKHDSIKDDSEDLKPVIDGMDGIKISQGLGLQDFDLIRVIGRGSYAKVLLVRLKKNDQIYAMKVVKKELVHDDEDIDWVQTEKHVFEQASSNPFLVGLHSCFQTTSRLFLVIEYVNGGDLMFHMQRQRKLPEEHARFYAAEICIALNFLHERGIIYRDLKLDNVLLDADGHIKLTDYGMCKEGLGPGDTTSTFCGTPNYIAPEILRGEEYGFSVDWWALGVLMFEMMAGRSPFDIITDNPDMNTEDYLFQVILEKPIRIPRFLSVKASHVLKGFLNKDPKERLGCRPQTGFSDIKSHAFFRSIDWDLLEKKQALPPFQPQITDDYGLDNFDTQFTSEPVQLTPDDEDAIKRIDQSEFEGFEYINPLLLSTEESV
Details: at 10 µM

Structure (SMILES) | residual activity
Nc1ncnc2c1c(-c1ccc(Oc3ccccc3)cc1)cn2C1CCCC1 | 107%
O=c1cc(N2CCOCC2)oc2c1ccc1ccccc12 | 91%
CC(C)c1nn(-c2c(Cl)cccc2Cl)c2nc(Cc3ccc(OCCO)cc3)[nH]c(=O)c12 | 93%
CC(C)(C)n1nc(Cc2cccc3ccccc23)c2c(N)ncnc21 | 116%
c1ccc(-c2cnc(Nc3ccc(OCCN4CCCC4)cc3)s2)cc1 | 109%
O=C(O)/C=C/c1cc(Br)c(Br)c(Br)c1Br | 88%
COc1ccc2c(c1)c(C1=C(c3c[nH]c4ccccc34)C(=O)NC1=O)cn2CCCN(C)C | 27%
NC(=O)Nc1sc(-c2ccc(F)cc2)cc1C(N)=O | 100%
O=C(NC(NC(=S)Nc1ccc(F)c([N+](=O)[O-])c1)C(Cl)(Cl)Cl)C(c1ccccc1)c1ccccc1 (stereo unspecified) | 94%
CCCCc1c(-c2ccc(OC)cc2)[nH]c2nccnc12 | 103%
N#Cc1c(NC(=O)c2cccc3ccccc23)sc2c1CCCC2 | 100%
